Experimental data from PubChem BioAssay (EPA / NIEHS).
The source made the active and inactive calls. Rule for the calls: active = hit-call score of the fitted dose curve at least 0.9, where 1 is the maximum; inactive = score below 0.9.

Key:
Details in all cases: mRNA level, 48 h; actives raise or lower the signal
[1] = read-out: Cytochrome P450 7A1 (Homo sapiens) (UniProt P22680); experiment: LTEA_HepaRG_CYP7A1: Life Technologies and Expression Analysis (LTEA) Assay for Cytochrome P450 7A1 (CYP7A1) using HepaRG (AID 2283496)
In short: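 HepaRG, 48 h exposure, 8-pt half-log series from 100 uM, 0.5% DMSO vehicle, duplicates. Readout: TaqMan qRT-PCR mRNA vs three housekeeping genes; bidirectional curve fit against DMSO baseline.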

[2] = read-out: Glutathione S-Transferase (GSTA2), GSTA2 (gene 2939); experiment: LTEA_HepaRG_GSTA2: Life Technologies and Expression Analysis (LTEA) Assay for Glutathione S-Transferase (GSTA2) using HepaRG (AID 2283497)
In short: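 GSTA2 transcript levels came from Fluidigm TaqMan qRT-PCR normalized to three housekeeping genes, fitted in both directions against DMSO. HepaRG cultures received chemicals for 48 h in serum-free induction medium (0.5% DMSO), 8 half-log concentrations up to 100 uM, duplicate.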

[3] = read-out: Glutamate-cysteine ligase catalytic (GCLC), GCLC (gene 2729); experiment: LTEA_HepaRG_GCLC: Life Technologies and Expression Analysis (LTEA) Assay for Glutamate-cysteine ligase catalytic (GCLC) using HepaRG (AID 2283498)
In short: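 Expression by TaqMan qRT-PCR, normalized to three housekeeping genes (ACTB, GAPDH, POLR2A), with up- or down-regulation fitted against DMSO. HepaRG cells dosed in duplicate for 48 h with 8 half-log concentrations up to 100 uM, vehicle 0.5% DMSO.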

[4] = read-out: growth arrest and DNA damage 45 (GADD45G), GADD45G (gene 10912); experiment: LTEA_HepaRG_GADD45G: Life Technologies and Expression Analysis (LTEA) Assay for growth arrest and DNA damage 45 (GADD45G) using HepaRG (AID 2283499)
In short: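 HepaRG, 48 h exposure, top 100 uM, half-log 8-point series, 0.5% DMSO vehicle, duplicates. Readout: GADD45G transcript by qRT-PCR (Fluidigm array), housekeeping-normalised (ACTB/GAPDH/POLR2A). Bidirectional curve fit vs DMSO baseline.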

[5] = read-out: Glutamate-cysteine ligase regulatory (GCLM), GCLM (gene 2730); experiment: LTEA_HepaRG_GCLM: Life Technologies and Expression Analysis (LTEA) Assay for Glutamate-cysteine ligase regulatory (GCLM) using HepaRG (AID 2283500)
In short: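 Endpoint is GCLM transcript level by qRT-PCR, normalized to three housekeeping genes, after 48 h chemical exposure of human HepaRG cells (0.5% DMSO vehicle, top 100 uM, half-log dilutions). Fitting was bidirectional relative to DMSO.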

[6] = read-out: Glutathione S-transferase M3 (GSTM3), GSTM3 (gene 2947); experiment: LTEA_HepaRG_GSTM3: Life Technologies and Expression Analysis (LTEA) Assay for Glutathione S-transferase M3 (GSTM3) using HepaRG (AID 2283501)
In short: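 qRT-PCR read-out of GSTM3 transcript, normalized to three housekeeping genes, from human HepaRG cells after 48 h chemical exposure. Eight-point half-log series, top 100 uM, 0.5% DMSO vehicle; gain or loss fitted relative to DMSO baseline.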

[7] = read-out: Heat shock 70 kDa protein 1 (HSPA1A), gene 3303; experiment: LTEA_HepaRG_HSPA1A: Life Technologies and Expression Analysis (LTEA) Assay for Heat shock 70 kDa protein 1 (HSPA1A) using HepaRG (AID 2283502)
In short: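 Cells were plated and cultured for 48 h, then switched to serum-free induction medium. Chemicals were added at eight half-log concentrations up to 100 uM for 48 h. RNA was then isolated and HSPA1A measured by qRT-PCR with bidirectional curve fitting against DMSO.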

[8] = read-out: Hypoxia-inducible factor 1-alpha (Homo sapiens) (UniProt Q16665); experiment: LTEA_HepaRG_HIF1A: Life Technologies and Expression Analysis (LTEA) Assay for Hypoxia-inducible factor 1 (HIF1A) Trancription factor using HepaRG (AID 2283503)
In short: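 HIF1A transcript level read by qRT-PCR (ACTB, GAPDH, POLR2A normalization) after 48 h chemical exposure of HepaRG cultures. Eight half-log concentrations, top 100 uM, 0.5% DMSO vehicle, duplicates; bidirectional curve fit against DMSO baseline.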

[9] = read-out: 3-Hydroxy-3-Methylglutaryl-CoA Synthase 2 (HMGCS2), HMGCS2 (gene 3158); experiment: LTEA_HepaRG_HMGCS2: Life Technologies and Expression Analysis (LTEA) Assay for 3-Hydroxy-3-Methylglutaryl-CoA Synthase 2 (HMGCS2) using HepaRG (AID 2283504)
In short: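 qRT-PCR read-out of HMGCS2 transcript, normalised to three housekeeping genes, in HepaRG cells after 48 h chemical exposure. Eight-point curves from 100 uM, half-log dilutions, 0.5% DMSO vehicle; gain or loss fitted relative to DMSO baseline.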

HGF (gene 3082) = experiment: LTEA_HepaRG_HGF: Life Technologies and Expression Analysis (LTEA) Assay for Hepatocyte Growth Facto (HGF) using HepaRG (AID 2283505)
In short: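 HepaRG, 48 h dosing, 8-pt half-log series from 100 uM in 0.5% DMSO, duplicates. Readout: TaqMan qRT-PCR of HGF mRNA, housekeeping-normalized; bidirectional curve fit vs DMSO baseline.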

[10] = read-out: Insulin Like Growth Factor 1 (IGF1), IGF1 (gene 3479); experiment: LTEA_HepaRG_IGF1: Life Technologies and Expression Analysis (LTEA) Assay for Insulin Like Growth Factor 1 (IGF1) using HepaRG (AID 2283506)
In short: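 Cells are thawed, plated and cultured 48 h, then exposed in duplicate to chemical (highest 100 uM, half-log steps, 0.5% DMSO) for another 48 h. Total RNA is analysed by Fluidigm qRT-PCR for IGF1 expression relative to vehicle.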

[11] = read-out: Intercellular Adhesion Molecule 1 (ICAM1), ICAM1 (gene 3383); experiment: LTEA_HepaRG_ICAM1: Life Technologies and Expression Analysis (LTEA) Assay for Intercellular Adhesion Molecule 1 (ICAM1) using HepaRG (AID 2283507)
In short: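 HepaRG, 48 h exposure, 8-pt half-log series from 100 uM, 0.5% DMSO vehicle, duplicates. Readout: TaqMan qRT-PCR mRNA, housekeeping-normalized (ACTB/GAPDH/POLR2A). Bidirectional curve fit vs DMSO baseline.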

[12] = read-out: Insulin-like growth factor-binding protein 1 (IGFBP1), IGFBP1 (gene 3484); experiment: LTEA_HepaRG_IGFBP1: Life Technologies and Expression Analysis (LTEA) Assay for Insulin-like growth factor-binding protein 1 (IGFBP1) using HepaRG (AID 2283508)
In short: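 qRT-PCR mRNA read-out (TaqMan, Fluidigm array), normalised to three housekeeping genes; HepaRG cells, 48 h exposure, 8-pt half-log series from 100 uM, 0.5% DMSO vehicle; bidirectional curve fit vs DMSO baseline.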

[13] = read-out: Interleukin 6 (IL6), IL6 (gene 3569); experiment: LTEA_HepaRG_IL6: Life Technologies and Expression Analysis (LTEA) Assay for Interleukin 6 (IL6) using HepaRG (AID 2283509)
In short: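 Transcript levels, normalized to three housekeeping genes, were quantified by qRT-PCR after 48 h chemical treatment of HepaRG cells. Eight-point half-log series from 100 uM in 0.5% DMSO, duplicates. Fitted both directions against DMSO baseline.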

[14] = read-out: Interleukin 6 Receptor (IL6R), IL6R (gene 3570); experiment: LTEA_HepaRG_IL6R: Life Technologies and Expression Analysis (LTEA) Assay for Interleukin 6 Receptor (IL6R) using HepaRG (AID 2283510)
In short: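 Cells were thawed, plated and cultured 48 h, then medium was changed to serum-free induction medium. Chemicals were added in duplicate (100 uM top, half-log steps, 0.5% DMSO) for 48 h. Lysates were analyzed by qRT-PCR for IL6R expression.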

[15] = read-out: Potassium channel subfamily K member 1 (KCNK1), KCNK1 (gene 3775); experiment: LTEA_HepaRG_KCNK1: Life Technologies and Expression Analysis (LTEA) Assay for Potassium channel subfamily K member 1 (KCNK1) using HepaRG (AID 2283511)
In short: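 KCNK1 transcript measured by TaqMan qRT-PCR against three housekeeping genes, after HepaRG cells were treated 48 h with eight half-log concentrations (top 100 uM, 0.5% DMSO). Curves fitted bidirectionally relative to vehicle.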

[16] = read-out: Keratin 19 (KRT19), KRT19 (gene 3880); experiment: LTEA_HepaRG_KRT19: Life Technologies and Expression Analysis (LTEA) Assay for Keratin 19 (KRT19) using HepaRG (AID 2283512)
In short: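 HepaRG, 48 h chemical exposure, 8-pt half-log CRC from 100 uM, 0.5% DMSO vehicle, duplicates. Readout: TaqMan qRT-PCR of KRT19 mRNA, housekeeping-normalized (ACTB/GAPDH/POLR2A). Bidirectional fit vs DMSO baseline.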

[17] = read-out: Lipase C (LIPC), LIPC (gene 3990); experiment: LTEA_HepaRG_LIPC: Life Technologies and Expression Analysis (LTEA) Assay for Lipase C (LIPC) using HepaRG (AID 2283514)
In short: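 LIPC expression was quantified by qRT-PCR against three housekeeping genes (ACTB, GAPDH, POLR2A). Differentiated human HepaRG cells received eight half-log doses (top 100 uM, 0.5% DMSO) in duplicate for 48 h; fitting bidirectional relative to DMSO.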

[18] = read-out: Lipoprotein lipase (LPL), LPL (gene 4023); experiment: LTEA_HepaRG_LPL: Life Technologies and Expression Analysis (LTEA) Assay for Lipoprotein lipase (LPL) using HepaRG (AID 2283515)
In short: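 LPL transcript levels quantified by TaqMan qRT-PCR against three housekeeping genes after 48 h chemical treatment of HepaRG cells. Eight-point half-log series from 100 uM in 0.5% DMSO, tested in duplicate; bidirectional fitting versus vehicle.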

[19] = read-out: JUN Transcription Factor, JUN (gene 3725); experiment: LTEA_HepaRG_JUN: Life Technologies and Expression Analysis (LTEA) Assay for JUN Transcription Factor using HepaRG (AID 2283513)
In short: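 Read-out is JUN transcript level by TaqMan qRT-PCR, normalized to ACTB, GAPDH and POLR2A, after 48 h chemical treatment of HepaRG cells. Concentration-response spanned eight half-log points up to 100 uM in 0.5% DMSO.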

Measured: outcome

Hypoxia-inducible factor 1-alpha (Homo sapiens), sequence (Q16665 whole entry, looked up): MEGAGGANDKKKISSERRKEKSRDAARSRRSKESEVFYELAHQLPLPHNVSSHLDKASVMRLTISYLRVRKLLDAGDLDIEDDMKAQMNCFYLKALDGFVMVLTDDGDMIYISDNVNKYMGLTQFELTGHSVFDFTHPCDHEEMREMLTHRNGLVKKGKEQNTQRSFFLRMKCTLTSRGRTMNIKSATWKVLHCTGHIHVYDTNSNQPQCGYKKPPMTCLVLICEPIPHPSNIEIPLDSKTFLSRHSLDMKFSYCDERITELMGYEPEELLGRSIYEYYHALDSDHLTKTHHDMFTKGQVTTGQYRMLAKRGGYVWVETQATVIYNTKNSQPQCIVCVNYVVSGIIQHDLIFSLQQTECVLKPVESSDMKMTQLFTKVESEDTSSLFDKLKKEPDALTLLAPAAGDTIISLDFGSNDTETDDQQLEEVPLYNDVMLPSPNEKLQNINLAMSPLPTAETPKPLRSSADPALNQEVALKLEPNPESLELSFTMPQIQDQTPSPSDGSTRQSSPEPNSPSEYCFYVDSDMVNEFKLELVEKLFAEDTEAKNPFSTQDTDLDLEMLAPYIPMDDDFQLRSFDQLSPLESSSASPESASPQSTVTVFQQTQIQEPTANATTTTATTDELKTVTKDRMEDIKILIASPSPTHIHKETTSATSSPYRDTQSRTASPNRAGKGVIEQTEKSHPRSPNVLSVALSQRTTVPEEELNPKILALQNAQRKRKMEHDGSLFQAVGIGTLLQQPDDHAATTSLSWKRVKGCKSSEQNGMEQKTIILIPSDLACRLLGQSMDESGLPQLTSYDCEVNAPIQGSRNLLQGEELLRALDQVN

Cc1ccc([N+](=O)[O-])cc1N
inactive: [1] | [2] | [3] | [4] | [5] | [6] | [7] | [8] | [9] | HGF (gene 3082) | [10] | [11] | [12] | [13] | [14] | [15] | [16] | [17] | [18]

Nc1ccc(C(=O)O)cc1
inactive: [1] | [2] | [3] | [4] | [5] | [6] | [7] | [8] | [9] | HGF (gene 3082) | [10] | [11] | [12] | [13] | [14] | [15] | [16] | [19] | [17] | [18]

C1CNCCN1
inactive: [1] | [2] | [3] | [4] | [5] | [6] | [7] | [8] | [9] | HGF (gene 3082) | [10] | [11] | [12] | [13] | [14] | [15] | [16] | [19] | [17] | [18]
